Screens: PubChem, National Center for Advancing Translational Sciences (NCATS)
HP1b binding inh = HP1-beta chromodomain-methylated histone interaction inhibition | P83916 | AlphaScreen HP1-beta / biotin-H3K9me3 peptide binding | Potency, µM (highest dose often 114 µM), inactives show at the highest dose activity change, negative = inhibition, actives largely listed as inhibitors | hit rate 0.56% among 390,000; further: potency means the concentration at half of the fitted maximal effect; nearly all actives have a fitted effect of over 70% in size
Target sequence (P83916 whole entry, looked up): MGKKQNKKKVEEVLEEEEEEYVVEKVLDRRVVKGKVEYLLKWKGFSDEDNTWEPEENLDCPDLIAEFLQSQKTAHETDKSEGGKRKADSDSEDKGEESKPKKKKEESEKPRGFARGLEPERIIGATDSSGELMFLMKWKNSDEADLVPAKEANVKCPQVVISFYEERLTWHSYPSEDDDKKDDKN
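Compound inhibition of the preformed complex between 50 nM HP1-beta and 50 nM biotinylated H3K9me3 peptide was read by AlphaScreen. Buffer was PBS pH 7.4 with 0.01% Tween-20. Incubations ran 30 min at room temperature, with 10 ug/mL donor/acceptor beads.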
PI5P4K alpha inh = blocks human PI5P4K alpha kinase activity; AID 652105; PI5P4Kalpha enzyme, ADP-Glo luminescence, 60 min; hits give low values; max response, %; P48426; hit rate 1.2% among 330,000; active means max response of -50% or lower; inconclusive means between -30% and -50%; inactive means -30% or higher; further: value at the top dose of about 77 µM; on the % scale 0 is the no-effect control and ±100 the full control effect
Target sequence (P48426 whole entry, looked up): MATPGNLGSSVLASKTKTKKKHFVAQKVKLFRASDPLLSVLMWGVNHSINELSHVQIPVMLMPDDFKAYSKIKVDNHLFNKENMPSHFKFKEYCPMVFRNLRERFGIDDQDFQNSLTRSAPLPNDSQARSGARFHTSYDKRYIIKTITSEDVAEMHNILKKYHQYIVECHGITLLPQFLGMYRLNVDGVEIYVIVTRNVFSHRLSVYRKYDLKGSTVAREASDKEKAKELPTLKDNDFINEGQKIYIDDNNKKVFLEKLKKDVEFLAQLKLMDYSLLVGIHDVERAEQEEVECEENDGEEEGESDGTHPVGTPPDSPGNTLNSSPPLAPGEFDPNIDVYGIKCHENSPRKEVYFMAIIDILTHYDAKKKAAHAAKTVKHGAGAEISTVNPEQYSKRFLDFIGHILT
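Enzyme plus substrate dispensed, test compounds pinned in, then ATP (5 microM final) added. After 60 min at RT, ADP-Glo reagent 1 for 45 min and reagent 2 for 30 min preceded luminescence imaging.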
JMJD2A Tudor = JMJD2A Tudor domain (human) inhibition. O75164. Potency, µM (highest dose often 114 µM), inactives show at the top dose activity change, negative = inhibition, actives largely listed as inhibitors. hit rate 4.4% among 390,000. AlphaScreen JMJD2A-Tudor / H3K4me3 peptide binding. AID 504339; further: potency means the concentration at half of the fitted maximal effect; on the % scale 0 is the no-effect control and ±100 the full control effect; nearly all actives have a fitted effect of over 50% in size
BAZ2B inh = blocks human BAZ2B; AlphaScreen BAZ2B-H3K14Ac peptide displacement; Potency, µM (highest dose often 114 µM), for inactives: at the top dose activity change, negative = inhibition, actives largely listed as inhibitors; AID 504333; Q9UIF8; hit rate 4.4% among 360,000; further: potency means the concentration at half of the fitted maximal effect; on the % scale 0 is the no-effect control and ±100 the full control effect; nearly all actives have a fitted effect of over 60% in size
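AlphaScreen luminescence quantifies BAZ2B engagement of H3K14Ac peptide; the protein and biotinylated peptide are both at 50 nM final, buffer PBS pH 7.4 with 0.01% Tween-20, all steps at room temperature.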
PLK1 PBD block = inhibitors of human PLK1 polo-box domain binding; Plk1 PBD binding of FITC phosphopeptide, fluorescence polarization; hit rate 2.8% among 360,000; Potency, µM, without a hit: max response, negative = inhibition, hits mostly inhibitors; P53350; AID 720504; further: potency means the concentration at half of the fitted maximal effect; series mostly up to about 57 µM; on the % scale 0 is the no-effect control and ±100 the full control effect; nearly all actives have a fitted effect of over 65% in size
G9a inh = inhibitors of human histone lysine methyltransferase G9a | G9a H3K9 monomethylation, AlphaScreen, 2 h | Potency, µM (top dose mostly 102 µM), for the others: top-dose activity, negative = inhibition, most hits filed as inhibitors | Q96KQ7 | AID 504332 | hit rate 8.8% among 350,000; further: potency means the concentration at half of the fitted maximal effect; on the % scale 0 is the no-effect control and ±100 the full control effect; nearly all actives have a fitted effect of over 75% in size
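Using a bead-based AlphaScreen, monomethylated H3K9 product from 2 h room-temperature reactions (G9a 20 nM, peptide 500 nM, SAM 20 uM) was detected with 0.5 ug/mL rabbit anti-H3K9me1 antibody.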
Starred values were filed as active, the others as inactive; u = inconclusive; x = no result given; [ ] = dose if it differs, or a comment. A selection: hits, their analogues and other compounds. The true share with any hit is near 12%. Unless noted, the call rests on the fitted dose curve; in most records, active means well fitted curve in the direction sought with a large enough effect; inconclusive means small, poorly fitted or top-dose-only effect, or another doubt; inactive means no such curve, though single readings can be large; an effect the other way counts as inactive or inconclusive.

SMILES | HP1b binding inh | PI5P4K alpha inh | JMJD2A Tudor | BAZ2B inh | PLK1 PBD block | G9a inh
Cc1cc(N2C(=O)C3CCC(c4ccccc4)CC3C2=O)no1 (centres undefined) | 19.9% | 3.0 | 0.7% | -12.8% | 0.8% | -5.4%
O=C(c1ccc2c(c1)CCN2S(=O)(=O)c1ccc(Cl)cc1)N1CCN(c2ccccc2)CC1 | 10.3% | x | -28.3% | u | x | u
C#CCN(C(=O)c1cc(COc2cccc(C(F)(F)F)c2)on1)C1CCCCC1 | 98.7% | 28.7 | 33.1% | 0.9% | 0.5% | 73.5%
Nc1nc(NC(=O)c2cccnc2)nn1-c1ccccc1 | 8.0% | -2.0 | 11.2µM* | 79.4µM* | 1.0% | 14.1µM*
Cc1cccc(Cn2c(CNS(=O)(=O)c3ccc4c(c3)CCCC4)nc3cccnc32)c1 | 27.8%[57 µM] | x | -0.6% | 0.1% | x | -3.0%[59 µM]
CS(=O)(=O)Nc1cccc(C(=O)CC2(O)C(=O)Nc3ccc(Br)cc32)c1 (centres undefined) | 15.7% | -5.3 | 3.9%[57.1 µM] | -21.2% | -4.9% | -33.5%
CCOc1ccc(NC(=O)Cn2c(=O)n(CCC(=O)NCCc3ccccc3)c(=O)c3ccccc32)cc1 | 22.7% | x | -11.3% | -0.2% | x | -4.2%[59 µM]
O=C(CN1C(=O)c2ccccc2C1=O)Nc1ccc(Cl)cn1 | -4.4% | 2.3 | -19.5%[11.4 µM] | 0.8% | 26.7µM* | u
Cc1ccc(N(Cc2cc3cccc(C)c3[nH]c2=O)S(=O)(=O)c2ccccc2)c(C)c1 | -13.4% | -5.9 | u | u | 15µM* | u
CCOc1ccc(NC(=S)NC(=O)c2c(Br)cnn2C)c([N+](=O)[O-])c1 | u | -4.4 | u | u | -13.0% | 28.2µM*
CCn1c(=O)n(CC)c2cc(N3CCCC3)c(NC(=O)c3ccccc3)cc21 | 1.2% | 2.2 | -29.3% | u | -2.3% | 39.8µM*
COc1ccc(Cl)cc1S(=O)(=O)N1CCN(S(=O)(=O)c2ccc3c(c2)OCCO3)CC1 | x | x | -18.5% | x | x | x
O=S(=O)(c1ccc2c(c1)OCCO2)N1CCN(S(=O)(=O)c2ccccc2F)CC1 | x | x | -17.8% | x | x | x
COc1ccc(C(N)c2nccc3cc(OC)c(OC)cc23)cc1OC (centres undefined) | 48.4% | 6.4 | 56.2µM* | 14.1µM* | 2.3% | x
OCCN(CCCn1c(-c2ccncc2)nc2ccccc21)c1nc(CN2CCCCC2)cs1 | 7.2% | -6.8 | -17.7% | -1.2% | -13.9% | -22.3%
CCN(CC)CCN(C(=O)c1ccc(S(=O)(=O)N2CCCC2)cc1)c1nc2cc(C)cc(C)c2s1 | 3.9% | 0.5 | -33.8% | -28.2% | -5.4% | u
COC(=O)c1ccc(/C=N/Nc2nc(-c3ccccc3)cs2)cc1 | 25.7% | -2.5 | -16.8% | -1.7% | -8.3% | u
CCCCc1cc(=O)oc2c(C)c(OCC(=O)N3CCC(C(=O)O)(c4ccccc4)CC3)ccc12 | 2.2% | 0.7 | -22.4% | -26.2% | -3.2% | 3.16µM*
COC(=O)C1=C(C)N(Cc2ccccc2)C(=NCCc2cccnc2)N[C@H]1c1ccc(Br)cc1 | 2.5% | 2.9 | 28.2µM* | 56.2µM* | -11.0% | -1.6%[12.7 µM]
COc1cccc(CNCc2ccc(SC)cc2)c1OC | u | x | 12.6µM* | u | 0.9% | 22.4µM*
Cc1cc2occ(CC(=O)N(C)CC(=O)Nc3c(C)cccc3C)c2cc1C | 4.7% | 0.1 | -8.3% | 1.5% | -2.3% | 39.8µM*
C/C=C(\C)CN1CCN(c2ccccc2)CC1 | 8.1% | 0.1 | -15.6% | u | 3.6% | 50.1µM*
COc1ccc(NC(=O)COC(=O)c2ccc(S(=O)(=O)N3CCCCC3)cc2)c(OC)c1 | x | 1.2 | x | x | -11.6% | x
Cc1cc(C(=O)NCC(c2ccco2)N2CCCC2)c2ccccc2n1 (centres undefined) | 48.6% | 5.0 | -3.4% | 11.4% | 0.3% | 2.8%[59 µM]
Oc1c(C(c2ccccn2)N2CCC(Cc3ccccc3)CC2)cc(Cl)c2cccnc12 (centres undefined) | u | u | 50.1µM* | 50.1µM* | u | 3.55µM*
SMILES | HP1b binding inh | PI5P4K alpha inh | JMJD2A Tudor | BAZ2B inh | PLK1 PBD block | G9a inh
O=C(Nc1cccc(-n2cccn2)c1)C1CCCN(Cc2cc3ccccc3[nH]2)C1 (centres undefined) | -5.3% | -10.6 | u | 70.8µM* | 21.2µM* | 12.0%[12.7 µM]
O=C(O)c1cn(-c2ccc(F)cc2)c2cc(N3CCNCC3)c(F)cc2c1=O | 23.7% | 5.9 | 50.1µM* | x | -5.0% | u
COc1ccc(S(=O)(=O)N/N=C(/C)c2ccncc2)cc1OC | 45.4% | -3.2 | -17.2% | -24.2% | -13.9% | 11.2µM*
O=C(Nc1ccc(C(=O)N2CCCc3ccccc32)cc1)c1cccs1 | 9.0% | -5.4 | 100µM* | -2.7% | -8.6% | 29.4%
Cc1sc(N)nc1C12CC3CC(CC(C3)C1)C2 | u | 8.3 | -25.5% | u | 1.4% | 44.7µM*
COC(=O)c1ccccc1NC(=O)COC(=O)/C=C/c1ccco1 | 11.5% | -1.5 | -12.8% | u | -3.3% | 50.1µM*
CCOc1cc(C2NN=C(c3ccc(C)cc3)S2)ccc1O (centres undefined) | 32.4% | -5.0 | -12.2% | -3.1% | u | 18.7%[59 µM]
CCC(C)[C@@H](N)C(=O)N/N=C/c1cccc2nccnc12 (some centres undefined) | 22.5% | -10.5 | 50.1µM* | 79.4µM* | -7.3% | -42.1%
CC(=O)N1c2ccccc2C(=O)C1N1CCN(c2ccc(Cl)cc2)CC1 (centres undefined) | 10.8% | x | -17.5% | -1.4% | x | -48.1%[59 µM]
CCOC(=O)C1CCCN(C(=O)CSc2ccc(Br)cc2)C1 (centres undefined) | -12.2% | -54.0* | 14.1µM* | 14.6% | 23.8µM* | 34.0%
O=C(NCC1CCCO1)c1c[nH]c2ccc(S(=O)(=O)Nc3cccc(C(F)(F)F)c3)cc2c1=O (centres undefined) | 39.9% | x | 0.0% | 2.3% | x | 0.6%[59 µM]
CCOc1ccccc1NC(=O)Cn1c(=O)n(Cc2ccc(C(=O)NCCCOC)cc2)c(=O)c2ccccc21 | 26.1% | x | -2.0% | 0.1% | x | 0.0%[59 µM]
Cc1ccc(S(=O)(=O)NCC(c2ccc(N(C)C)cc2)N2CCc3ccccc32)cc1 (centres undefined) | u | x | 14.1µM* | 6.31µM* | x | 11.2µM*
CCOc1ccc(NC(=O)CN(C)C(=O)Cc2ccc3c(c2)OCCO3)cc1OCC | x | 6.8 | x | x | -13.3% | x
Cc1[nH]c2ccccc2c1SCC(=O)O | 35.0% | -3.3 | -9.8% | -22.0% | -6.9% | u
Cc1nc2c(-c3ccc(F)cc3)c(C)nn2c(C)c1CCC(=O)NCc1ccc(Cl)cc1 | 31.2% | x | -7.4% | -9.5% | x | -1.5%[59 µM]
Cc1ccc(SCC(CC(C)C)N2CCN(C)CCC2=O)cc1 (centres undefined) | 9.8% | x | -12.4% | x | x | x
Cn1c(CSCc2ccccc2)nnc1SCC(=O)Nc1nccs1 | 29.5% | 0.1 | 21.1% | 5.4% | -6.5% | 15.1%[59 µM]
C/C(=N\NC(=O)c1cc(C2CC2)nc2ccccc12)c1ccc(O)cc1O | 16.7% | -5.5 | -22.7% | 3.55µM* | -0.8% | -4.3%
Fc1ccc(C(Nc2ccccn2)c2c[nH]c3ccccc23)cc1 (centres undefined) | -11.3% | 8.7 | u | -20.0% | 8.44µM* | 39.8µM*
